Test results from PubChem BioAssay AID2391 (Southern Research Specialized Biocontainment Screening …, 2010).
The whole screen tested about 310,000 compounds, of which about 410 (0.13%) were called active. Another 2% or so got no clear call; they are omitted. No rule for the calls is given here. These entries were drawn from the full list. Results with a measured potency or affinity are listed apart.

Assay: RSV antiviral activity via CPE protection, HEp-2 cells, primary 10 µM value included (AID 2391)
Details: RSV-induced CPE inhibition, at 10 µM, hits give high values

CPE inhibition, inactive:
Cc1ccc(C(CCN(Cc2ccccc2)C(=O)c2ccco2)c2ccco2)cc1 (stereo unspecified) 6.53%
Cc1cccc(CSc2nc3sc(C)c(C)c3c(=O)n2Cc2ccco2)c1 13.2%
O=C(CSc1nnc2ccccn12)Nc1ncc(Cl)cc1Cl 4.23%
Cc1cc(SCC(=O)Nc2ncc(Cl)cc2Cl)nc2ccccc12 5.54%
COc1ccc(-n2c(SC(C)C(=O)Nc3ncc(Cl)cc3Cl)nc3ccccc32)cc1 (stereo unspecified) 15.9%
COCCn1c(SCC(=O)Nc2ccc(Cl)cn2)nc2ccccc21 -1.02%
Cc1ccc(-n2c(SCC(=O)Nc3cccc(S(N)(=O)=O)c3)nc3ccccc32)cc1 1.64%
COc1ccc(-n2c(SCC(=O)Nc3ncc(Cl)cc3Cl)nc3ccccc32)cc1 18.7%
CC(=O)N[C@@H](Cc1ccc(O)cc1)CN1C(N)=NC[C@@H]1CC(C)C -0.28%
O=C(COc1cccc2c1CCNC2=O)Nc1cccc(C(F)(F)F)c1 1.19%
C/C(=N/OC(=O)C1CC12CCC2)c1ccc(Br)cc1 (stereo unspecified) 2.98%
CCOC(=O)C1CCN(C(=O)CC(C)S(=O)(=O)c2ccc3c(c2)NC(=O)CO3)CC1 (stereo unspecified) 7%
CCOc1ccc(S(=O)(=O)Nc2ccc(F)cc2)c(C)c1C 6.57%
Cc1cccc(C)c1OCc1cc(C(=O)N2CCN(C3CCCC3)CC2)no1 0.09%
O=C(Oc1ccc(-c2nnco2)cc1)N1CCCCC1 2.35%
OCCNc1c2ccccc2nc2c(F)c(F)c(F)c(F)c12 -1.66%
CCCNc1c(F)c(F)c2c(C)c3ccccc3nc2c1F -1.87%
CCOc1ccc(C2=C/C(=C/c3cccnc3)C(=O)O2)cc1 1.93%
COc1ccc(OC)c(CCNC(=O)CN2C(=O)CCSc3ccccc32)c1 -3.24%
Cc1ccc2nc(-c3cccc(N)c3)[nH]c2c1 2.27%
Cc1ccc2[nH]c(-c3cccc(F)c3)cc(=O)c2c1 -0.29%
Cc1cccc(-c2nc(CS(=O)CC(=O)NCCc3ccccc3)c(C)o2)c1 (stereo unspecified) 0.05%
COCc1[nH]nc2c1C1(C(=O)N(C)c3ccccc31)C(C#N)=C(N)O2 (stereo unspecified) 2.9%
O=C1c2ccccc2C(=O)N1CCc1csc(-c2ccccc2)n1 3.44%
O=C1c2ccccc2C(=O)N1CCc1csc(-c2ccc(F)cc2)n1 2.17%
CCSc1nc(O)cc(=O)n1-c1ccc(OC)cc1 -0.46%
CC(NC(=O)c1nn(C)c(=O)c2ccccc12)c1ccc(F)cc1 (stereo unspecified) 1.39%
O=C(/C=C/c1cccs1)Nc1sc2c(c1C(=O)O)CCCC2 16.6%
O=C(Nc1sc2c(c1C(=O)O)CCCCC2)c1ccccc1 2.56%
O=C(O)CCC(=O)Nc1sc2c(c1C(=O)NCc1ccccc1)CCCC2 1.43%
O=C(/C=C/c1ccco1)Nc1sc2c(c1C(=O)O)CCC2 3.96%
Cn1cnnc1Sc1cc(N2CCN(S(=O)(=O)c3ccccc3)CC2)ccc1[N+](=O)[O-] 2.72%
Cc1ccc(S(=O)(=O)N2CCN(c3ccc([N+](=O)[O-])c(Sc4nncn4C)c3)CC2)cc1 2%
Cc1ccc(C(=O)COC(=O)c2ccncc2)cc1[N+](=O)[O-] 1.18%
CCCCCCCN1C/C=C\C(c2ccc(OC)cc2)N(Cc2ccc(F)cc2)C(=O)[C@H]1Cc1ccccc1 (stereo partly specified) 0.33%
CCN(CC(=O)NCc1ccccn1)S(=O)(=O)c1cc(Cl)ccc1Cl -1.64%
Cc1ccc2[nH]c3c(=O)[nH]ncc3c2c1 -1.42%
CCNC(=O)C1CN(S(=O)(=O)c2ccccc2)CCN1S(=O)(=O)c1ccccc1 (stereo unspecified) -2.71%
CC(C)(C)NC(=O)C1CN(S(=O)(=O)c2ccccc2)CCN1S(=O)(=O)c1ccccc1 (stereo unspecified) 0.62%
CCCCn1c(N)c(N(CC(C)C)C(=O)c2c(CC)noc2C)c(=O)[nH]c1=O -1.37%
C/C(N)=C(/C#N)C(=O)COC(=O)c1cc2c(s1)CCC(C)C2 (stereo unspecified) 5.48%
Cc1cc(C(=O)OCC(N)=O)c(C)n1-c1ccccc1 -3.46%
Cc1cc(C(=O)COC(=O)c2ccc[nH]c2=O)c(C)n1-c1ccc(F)cc1 2.01%
CNC(=O)COC(=O)c1cc2c(s1)CCCC2 1.88%
C/C(N)=C(/C#N)C(=O)COC(=O)C(c1ccccc1)c1ccccc1 0.91%
C/C(N)=C(/C#N)C(=O)COC(=O)c1cccc2ccccc12 4.13%
C/C(N)=C(/C#N)C(=O)COC(=O)c1ccccc1O 1.5%
C/C(N)=C(/C#N)C(=O)COC(=O)c1ccccc1Oc1ccccc1 2.44%
[O-]/[N+](=C/c1ccco1)c1ccccc1 2.24%
COc1cccc(NC(=O)c2ccccc2C(F)(F)F)c1 1.62%
O=C(c1ccc(Cl)c(S(=O)(=O)N2CCOCC2)c1)N1CCOCC1 -0.1%
CCCCOC(=O)c1ccc(NC(=O)c2ccc(F)cc2F)cc1 3.03%
CCOC(=O)c1sc(NC(=O)Cc2ccc(F)cc2)nc1C 17.9%
NC(=O)CCN1CCN(Cc2nc(C(c3ccccc3)c3ccccc3)no2)CC1 -0.36%
O=S(=O)(Nc1nc2ccccc2s1)c1cnc(Cl)c(Br)c1 0.69%
COC(=O)c1ccccc1S(=O)(=O)N1CCCC(c2nc3c(nnn3Cc3ccc(C)cc3)c(=O)[nH]2)C1 (stereo unspecified) 10.4%
O=c1[nH]c(C2CCCN(S(=O)(=O)c3ccccc3)C2)nc2c1nnn2Cc1ccc2c(c1)OCCO2 (stereo unspecified) 60.4%
O=c1[nH]c(C2CCCN(S(=O)(=O)c3ccccc3)C2)nc2c1nnn2Cc1cccc(Cl)c1 (stereo unspecified) 43%
O=c1[nH]c(C2CCCN(S(=O)(=O)c3ccccc3)C2)nc2c1nnn2Cc1ccccc1F (stereo unspecified) 3.4%
Cc1ccc(Cn2nnc3c(=O)[nH]c(C4CCCN(S(=O)(=O)c5ccccc5F)C4)nc32)cc1 (stereo unspecified) 4.65%
Cc1ccc(Cn2nnc3c(=O)[nH]c(C4CCCN(S(=O)(=O)c5ccc(F)cc5)C4)nc32)cc1 (stereo unspecified) 5.93%
Cc1ccc(Cn2nnc3c(=O)[nH]c(C4CCCN(S(=O)(=O)c5ccccc5)C4)nc32)cc1 (stereo unspecified) 13%
COC(=O)c1ccc(Cn2nnc3c(=O)[nH]c(C4CCCN(S(=O)(=O)c5ccccc5Cl)C4)nc32)cc1 (stereo unspecified) 2.61%
CN1CCN(/C(=N\O)c2nonc2N)CC1 -0.46%
Cc1ccc(-c2[nH]c3cc(C(=O)NCCCn4ccnc4)ccc3c(=O)c2O)cc1 1.07%
O=C(CCN1C(=O)S/C(=C\C=C\c2ccccc2)C1=O)Nc1ccc(O)cc1 -1.82%
CCOC(=O)CC(NC(=O)C(CC)c1ccccc1)c1ccccc1Cl (stereo unspecified) 3.39%
COc1ccc(N2CCN(S(=O)(=O)c3ccc(OC)c(C(=O)N4CCOCC4)c3)CC2)cc1 0.25%
COc1ccccc1C(=O)C1CCCN(C(=O)c2ccccn2)C1 (stereo unspecified) 2.51%
Cc1ccc(CN(C)C(=O)COC(=O)CSc2ccc(C(N)=O)cc2[N+](=O)[O-])cc1 -0.57%
COC(=O)c1ccc(NC(=O)c2ccccc2-c2ccccc2C(=O)O)cc1 0.77%
CCCCCCC(=O)Nc1c2c(nc3ccccc13)N(C)CC2 0.9%
O=C(Nc1ccc(F)cc1F)N1CCCC(c2nc(-c3ccc(F)cc3)no2)C1 (stereo unspecified) 14.7%
O=C(Nc1cccc(Cl)c1)Nc1nnc(CC2=CCCCC2)s1 5.11%
CCOc1ccc(S(=O)(=O)N(C)CC(=O)NCc2ccccn2)cc1Cl 1.39%
COCCN1C(=O)C(CC(=O)Nc2ccc(C(C)=O)cc2)SC1=Nc1ccccc1 (stereo unspecified) 2.47%
COCCN1C(=O)C(CC(=O)Nc2ccc(C(=O)O)cc2)SC1=Nc1ccccc1 (stereo unspecified) 1.29%
COc1ccc(OCc2n[nH]c(=S)n2Cc2ccco2)cc1 2.67%
O=C1CCCC2=C1C(c1ccc(Cl)cc1)C1C(=O)c3ccccc3C1=N2 (stereo unspecified) 58.3%
Cc1ccc(C2C3=C(CCCC3=O)N=C3c4ccccc4C(=O)C32)cc1 (stereo unspecified) 11.5%
CCOc1nc(Nc2ccc(OC)cc2)nc(N2CCOCC2)n1 2.38%
COc1ccc(C(=O)/C=C/NCc2ccc(F)cc2)cc1OC 4.99%
Cc1ccc(C)c(S(=O)(=O)N2CCCOC2CNC(=O)C(=O)NCc2cccs2)c1 (stereo unspecified) 1.48%
CCN(CC)c1ccc(CN(C(=O)c2cccs2)C2CCS(=O)(=O)C2)cc1 (stereo unspecified) 1.38%
COc1ccc(NC(=O)Nc2cc3oc4ccccc4c3cc2OC)cc1 9.45%
COc1cc2c(cc1NC(=O)Nc1ccc(C)cc1)oc1ccccc12 33%
CCS(=O)(=O)Nc1ccc(C2=NN(S(=O)(=O)CC)C(c3cccs3)C2)cc1 (stereo unspecified) 2.5%
Cc1ccc(CS(=O)Cc2ccc(C(=O)NCC(C)c3ccccc3)o2)cc1 (stereo unspecified) 1.69%
COCCCNC(=O)CN(c1cc(Cl)ccc1OC)S(C)(=O)=O 0.7%
C=CCNC(=O)c1ccc(-c2nc(-c3ccc(Cl)cc3Cl)cs2)cc1 3.05%
O=C(O)c1ccc(-c2nc(-c3ccccc3Cl)cs2)cc1 15.1%
